We go through 34 compounds from PubChem BioAssay (NCATS).

Assay [1] in a line: Cellular viability qHTS for adrenocortical cancer (ACC) cell line SW-13 (AID 1963989). Also: nearly all actives have a fitted effect of over 65% in size.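 As to activity (max response): cells grown in serum-free medium with ITS supplement; % is scaled to controls: 0 for no effect and ±100 for the full control effect.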 To be noted: SW-13 ACC cells viability, CellTiter-Glo, 48 h; activity (max response): hits give low values. Put shortly:
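Here, serum-free SW-13 cultures were dosed up to 46 uM. Following 48 h, ATP-dependent luminescence (CellTiter-Glo) reported viable cells, and logistic modeling produced IC50 values.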
(Quantitative high-throughput screening tests each substance at several concentrations.)

Assay [2] in a line: Cellular viability qHTS for adrenocortical cancer (ACC) cell line NCI-H295R (AID 1963990). Also: nearly all actives have a fitted effect of over 60% in size.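 As to activity change, negative = viability loss: 0% = DMSO only wells and -100% = full killing with cytotoxic reference compound.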 Put shortly:
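Viability of NCI-H295R after 48 h of treatment (final up to 46 uM) measured through cellular ATP luminescence.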

Several values for one entry are separate records, joined by “and”; a condition that tells them apart may be missing. Equal values may be shown once. Results filed as inconclusive are left out. Unmarked numbers belong to inactive results. Activity calls are given as the source filed them. Calls follow the shape of the dose curve; as a rule, active = well fitted cell-killing curve with a large enough effect; inconclusive = small, poorly fitted or top-dose-only effect; inactive = flat fitted curve, though single readings scatter.
Potency is read from the fitted curve at half-maximal effect.

In the case of `CC(=O)[C@@]1(O)CC[C@H]2[C@@H]3C[C@H](C)C4=CC(=O)C=C[C@]4(C)[C@@]3(F)[C@@H](O)C[C@@]21C`, the activity (max response) in assay [1] is 3.6%. Besides, in assay [2], the Potency result was “inactive”.

Turning to `CCCCOCCOCCOCc1cc2c(cc1CCC)OCO2`, the activity (max response) in assay [1] is 0.496% and -9.13%. In addition, in assay [2], the Potency entry is “inactive”.

For the compound `COCCNc1cc(NC(=O)N2CCCc3cc(CN4CCN(C)CC4=O)c(C=O)nc32)ncc1C#N`, the activity (max response) in assay [1] is -2.64%. Besides, the activity change, negative = viability loss in assay [2] is -1.4% [at 9.17 µM].

For the compound `Nc1cc(C(F)(F)F)c(-c2nc(N3CCOCC3)nc(N3CCOCC3)n2)cn1`, the Potency in assay [1] is 11.2 µM (active); in assay [2], 2 µM (active).

Consider `O=C(CN1CCN(Cc2ccc3c(c2)OCO3)CC1)N1c2ccccc2Sc2ccccc21`, for which the activity (max response) in assay [1] was -10.1%. Moreover, the Potency entry in assay [2] is “inactive”.

As for `O=C(NCCCNC(=O)c1ccc[nH]c1=O)c1cc(-c2ccccc2)on1`, the Potency in assay [1] was 22.4 µM (active); in assay [2], 15.8 µM (active).

For the compound `CCn1nc(C(=O)O)c(=O)c2cc3c(cc21)OCO3`, the activity (max response) in assay [1] was 1.15%. In assay [2], the Potency entry is “inactive”.

In the case of `CC(C)[N+](C)(CCOC(=O)C1c2ccccc2Oc2ccccc21)C(C)C`, the activity (max response) in assay [1] is -9.17%. The Potency result in assay [2] was “inactive”.

`CCS(=O)(=O)c1ccc2oc(-c3ccc4ccccc4c3)nc2c1`: the activity (max response) in assay [1] was 1.49%. In addition, the Potency entry in assay [2] was “inactive”.

Turning to `CCN(CC)C(=O)Cc1csc(NS(=O)(=O)c2cccc(Cl)c2C)n1`, in assay [1], the activity (max response) was -19.2%. The Potency result in assay [2] is “inactive”.

For the compound `CC(C)CCOC(=O)c1ccc(N(C)C)cc1`, the activity (max response) in assay [1] was 5.28%. Also, in assay [2], the Potency result is “inactive”.

In the case of `COC(=O)c1c(Cl)c(Cl)c(C(=O)OC)c(Cl)c1Cl`, the activity (max response) in assay [1] was 12.2%. Moreover, the Potency entry in assay [2] was “inactive”.

Consider `C#C[C@]1(O)CC[C@H]2[C@@H]3CCc4cc(OC5CCCC5)ccc4[C@H]3CC[C@@]21C`, for which, in assay [1], the activity (max response) is -6.39%. The Potency in assay [2] is 14.6 µM (active).

For the compound `CCCc1c(OCCCCc2nn[nH]n2)ccc(C(C)=O)c1O`, the activity (max response) in assay [1] is -4.43%. The Potency entry in assay [2] was “inactive”.

Turning to `CCCCNc1ccc(C(=O)OCCN(CC)CC)cc1`, in assay [1], the activity (max response) was -7.77%. Also, in assay [2], the Potency entry is “inactive”.

As for `C=C[C@H]1CN2CC[C@H]1C[C@H]2[C@H](O)c1ccnc2ccc(OC)cc12`, the activity (max response) in assay [1] is -6.74%. Also, the Potency result in assay [2] was “inactive”.

Take `CCN(CC)CCOC(=O)C(c1ccccc1)c1ccccc1`: in assay [1], the activity (max response) is 0.334%. For the same compound, in assay [2], the Potency entry was “inactive”.

On to `c1ccc(-c2nc[nH]c2-c2ccccc2)cc1`, for which, in assay [1], the activity (max response) is -22.8%. Also, in assay [2], the Potency entry was “inactive”.

For `C[C@H](CCC(=O)O)[C@H]1CC[C@H]2[C@@H]3[C@H](O)C[C@@H]4C[C@H](O)CC[C@]4(C)[C@H]3CC[C@]12C`, in assay [1], the activity (max response) was -16.1%. Moreover, the Potency result in assay [2] was “inactive”.

Consider `CC(C)Cc1ccc(C(C)C(=O)OCc2ccccn2)cc1` (stereo not drawn), for which the activity (max response) in assay [1] is 14%. Further, the Potency result in assay [2] was “inactive”.

For the compound `Cc1ccc(NC(=O)[C@H]2CCCN(C(=O)c3c(C)cccc3F)[C@H]2c2ccc(NC3CCCC3)cc2)cc1C(F)(F)F`, the activity (max response) in assay [1] is -13.2%. Also, the Potency result in assay [2] is “inactive”.

Consider `CN(CC1(C)CCCO1)S(=O)(=O)c1ccc(Cl)c(S(N)(=O)=O)c1` (stereo not drawn), for which the activity (max response) in assay [1] is 13.7%. Also, the Potency result in assay [2] was “inactive”.

On to `COc1ccc(C(=O)N2CCN(C(=O)/C=C/c3ccc(Br)cc3)CC2)cc1`, for which the activity (max response) in assay [1] is -12.8%. In addition, in assay [2], the Potency result is “inactive”.

Turning to `CCN(CC)c1ccc(C(=C2C=CC(=[N+](CC)CC)C=C2)c2cc(S(=O)(=O)O)ccc2S(=O)(=O)[O-])cc1`, the Potency is 8.2 µM (active) in assay [1] and 7.31 µM (active) in assay [2].

As for `COc1cccc(-c2c(C)n(Cc3c(F)cccc3C(F)(F)F)c(=O)n(C[C@H](NCCCC(=O)O)c3ccccc3)c2=O)c1F`, the activity (max response) in assay [1] was 3.23% and 7.63%. Further, the Potency entry in assay [2] was “inactive”.

`C[C@@H]1CCN(C(=O)CC#N)C[C@@H]1N(C)c1ncnc2[nH]ccc12`: the activity (max response) in assay [1] was -8.3%. In addition, in assay [2], the Potency entry was “inactive”.

In the case of `NS(=O)(=O)c1cc(C(=O)NN2C[C@H]3[C@H]4CCC(C4)[C@H]3C2)ccc1Cl`, the activity (max response) in assay [1] is -7.57%. For the same compound, in assay [2], the Potency entry is “inactive”.

For `CCC(CC)C(c1ccc(Nc2nc3ccccc3s2)cc1)n1cncn1` (stereo not drawn), the Potency in assay [1] is 22.4 µM (active); in assay [2], 17.8 µM (active).

As for `CN1C(=O)N(c2cc(Cl)cc(Cl)c2)C(=O)[C@]12CN(Cc1cc(C(=O)O)cs1)C[C@H]2c1ccc(C#N)cc1`, in assay [1], the activity (max response) was -17%. Also, the Potency entry in assay [2] is “inactive”.

With `Cc1c(-c2c(-c3ccc(F)o3)sc3ncnc(O[C@@H](Cc4ccccc4OCc4ccnn4CC(F)(F)F)C(=O)O)c23)ccc(OCCN2CCN(C)CC2)c1Cl`, the Potency is 0.199 µM (active) in assay [1] and 1.58 µM (active) in assay [2].

Turning to `CCNC(=O)[C@H]1O[C@@H](n2cnc3c(N)nc(NCCc4ccc(CCC(=O)O)cc4)nc32)[C@H](O)[C@@H]1O`, the activity (max response) in assay [1] was -2.22%. Besides, in assay [2], the Potency result is “inactive”.

In the case of `CS(=O)(=O)c1ccc([C@@H](O)[C@@H](CF)NC(=O)C(Cl)Cl)cc1`, the activity (max response) in assay [1] was -12.7%. Also, the Potency result in assay [2] is “inactive”.

Take `COc1c(C)cc(NC(=O)c2nn(Cc3ccc(F)cc3)c3c2CN(C(=O)c2ccc[nH]2)C[C@]3(C)C(N)=O)cc1C`: the activity (max response) in assay [1] was -5.75%. Also, the Potency result in assay [2] is “inactive”.

Regarding `CC1=C2[N-][C@H]([C@H](CC(N)=O)[C@@]2(C)CCC(=O)NC[C@@H](C)OP(=O)([O-])O[C@H]2[C@@H](O)[C@@H](n3cnc4cc(C)c(C)cc43)O[C@@H]2CO)[C@]2(C)N=C(C(C)=C3N=C(C=C4N=C1[C@@H](CCC(N)=O)C4(C)C)[C@@H](CCC(N)=O)[C@]3(C)CC(N)=O)[C@@H](CCC(N)=O)[C@]2(C)CC(N)=O.O.[Co+2]`, the activity (max response) in assay [1] is -17.2%. Moreover, the Potency entry in assay [2] was “inactive”.
